From PubChem BioAssay AID540253 (National Center for Advancing Translational Sciences (NCATS), 2011)
The campaign covered roughly 340,000 compounds. About 240 (0.071%) were called active. Calls come from the whole dose curve. Shown is part of a subset that was picked to be rich in actives.

Each compound was assayed against Snurportin-1 (Homo sapiens) + GTP-binding nuclear protein Ran (Homo sapiens) + Importin subunit beta-1 (Homo sapiens) (UniProt O95149+P62826+Q14974) (assay: qHTS Assay for Inhibitors of RanGTP induced Rango (Ran-regulated importin-beta cargo) - Importin beta complex dissociation). Conditions: Biochemical FRET Rango-importin beta; series mostly up to 46.1 µM.
Text: NIH Molecular Libraries Probe Production Centers Network [MLPCN] NIH Chemical Genomics Center [NCGC] MLPCN Grant: R03 MH090808-01A1 Assay Submitter (PI): Petr Kalab NCGC Assay Overview: The small GTPase Ran regulates transport of macromolecules between the nucleus and the cytoplasm (nuclear transport) and has important functions in mitotic spindle assembly, nuclear envelope (NE) formation and nuclear pore complex (NPC) assembly. RanGTP gradient is thought to promote spindle assembly by providing a spatial clue to microtubule nucleation and Aurora A activation. Because the localized release and binding of importin alpha cargos relays this spatial clue to SAFs, inhibitors of the Rango - importin beta complex can then be used in further understanding their role in cell cycle specifically in mitosis progression. […] Activation of Aurora A has been linked to different types of cancer and a number of Aurora kinase inhibitors are being developed as potential canter therapeutics; therefore, identified inhibitors of this complex could be developed into potential anti-mitotic probes for cancer treatment. Purified recombinant proteins Rango - importin beta and RanGTP-RCC1 stock premixes were provided by the assay submitter. The assay used a fluorescence resonance energy transfer (FRET) Rango biosensor that contains the IBB of human snurportin 1 flanked by yellow fluorescent protein (EYFP) at the amino terminus and cerulean CFP10 at the carboxy terminus. […] RanGTP binding to the complex (in the presence of RCC1) releases the Rango from the complex. The flexibility of the IBB in the freed Rango allows the donor - acceptor fluorophores to interact, resulting in a high FRET signal. Inhibitors will therefore be identified based on the ability to interfere with the FRET signal increase. DMSO treated and no RanGTP-RCC1 (buffer only) wells were used as negative and positive controls respectively. FRET readings were obtained at two time points. FRET reading prior to importin beta addition (pre-read) were used flag potential compound interference; FRET reading after importin beta addition (post-read) were used to identify inhibitors.
NCGC Assay Protocol Summary: Two and a half uL/well of Rango- importin beta premix solution (0.1 uM Rango, 0.25 uM importin beta, 1x PBS, 1mM DTT, 0.02% Tween-20, 0.1% BSA final concentrations) was dispensed into 1536-well assay plates (Greiner, solid black medium-binding plates) with Aurora Discovery BioRAPTR Flying Reagent Dispenser (FRD; Beckton-Dickenson). Compound solution (23 nL) was transferred to the assay plate using Kalypsys pin tool equipped with a 1536-pin tool and incubated at room temperature for 5 min followed by a FRET pre-read using the PerkinElmer Envision plate reader. Two and a half uL/well of RanGTP-RCC1 premix solution (0.6 uM Ran, 2mM GTP, 0.2 uM RCC1, 1x PBS, 1mM DTT, 0.02% Tween-20, 0.1% BSA final concentrations) were then added and incubated at room temperature giving a final reaction volume of 5uL. After 45min FRET post-read was obtained via the Envision plate reader using the same optics and settings as the pre-read (CFP/YFP optimized dual optical module D450/D505; excitation mirror CFP 430/24 nm; and emission filters CFP 486/10 nm and YFP 530/10 nm).
Note: nearly all actives have a fitted effect of over 45% in size.
Potency is the fitted concentration of half-maximal effect.

Potency, inactive:
COCCNc1ncnc2c1nc1n2CCCC1
O=C1C2C3C=CC(C3)C2C(=O)N1c1ncc([N+](=O)[O-])s1 (stereo not given)
CC(=O)OC1CCC2C3CCC4=C(CC(F)C(=O)C4)C3CCC12C (stereo not given)
OCCN1CCN(CCO)C1=S
COC(=O)c1ccc(CNC(=O)Cn2cc(C)c(=O)[nH]c2=O)cc1
Cc1ccc(S(=O)(=O)N2CCN(C(=O)COC(=O)/C=C/c3cccc(Cl)c3)CC2)c(C)c1
O=C(Cc1ccc(NC(=O)C2CCCN(C(=O)CCc3ccccc3)C2)cc1)Nc1ccc(C(=O)N2CCOCC2)cc1 (stereo not given)
c1ccc2c(c1)OC1OC2Oc2ccccc21
COc1cc2c(cc1OC)C(c1cccc([N+](=O)[O-])c1)=NCC2
O=C(NN=Cc1ccc([N+](=O)[O-])cc1)C1CC1
O=C(CC1Sc2ccccc2NC1=O)NNc1ccc(Cl)c(Cl)c1 (stereo not given)
COc1ccc(NS(=O)(=O)c2ccc(N3CCOCC3)c(NC(=O)/C=C/C(=O)O)c2)cc1
Cc1nn(-c2ccc(F)cc2)c(Cl)c1/C=C(/CCC(=O)O)c1nc2ccccc2s1
COc1cccc(CC(=NO)c2cccc(OC)c2)c1
CCCCC(=O)NC(c1ccc(OC)c(OC)c1)c1ccc2cccnc2c1O (stereo not given)
O=C(NCCc1ccccc1)c1c[nH]c2ccc(F)cc2c1=O
COc1cc2c(cc1OC)C1C(=O)c3cc(OS(C)(=O)=O)c(OC)cc3C1N(C)C2=O (stereo not given)
COc1ccc(N)c(C)c1
O=C(O)C1C2C=CC(O2)C1C(=O)Nc1ccccn1 (stereo not given)
NC(=O)c1ncn([C@@H]2O[C@H](CN=C3NS(=O)(=O)c4ccccc43)[C@@H](O)[C@H]2O)n1
COCCNc1nc2nonc2nc1N(C)Cc1ccc(C)cc1
CN1C(c2ccc(F)cc2)=CS/C1=C(/C#N)c1nnc2n1-c1ccccc1SC2
O=C1C(Cl)=C(Oc2ccccc2)C(=O)c2ccccc21
O=C(CC(=O)c1cccnc1)c1ccccc1
CCc1c(Nc2ccccc2C)nc(N)[nH]c1=O
Nc1ccc2[nH]c(=S)sc2c1
CCCC(O)(c1ccccc1)C(c1ccccc1)c1ccccn1 (stereo not given)
O=c1[nH]c(=S)[nH]c(O)c1/C=C1\C=Nc2ccccc21
CCOC(=O)C1(C)NC(c2ccco2)C2C(=O)N(c3ccccc3)C(=O)C21 (stereo not given)
O=C(c1ccc2c(c1)C(=O)N(Cc1ccncc1)C2=O)N1CCN(S(=O)(=O)c2ccc(OC(F)(F)F)cc2)CC1
CCOc1ccc(/C=C(/C#N)c2nnc(N3CCOCC3)n2-c2ccccc2)cc1OC
O=C1c2ccccc2C(=O)C1C(=O)C1CC1
CC1CCCN(C(=O)Cn2c(=O)oc3cc(S(=O)(=O)N4CCCCC4C)ccc32)C1 (stereo not given)
CC1(C)C(=O)CCC2(C)C1=CCC1C2C(=O)CC2(C)C1CCC2(O)C(=O)CO (stereo not given)
Cc1cccc(C2c3c(n(C)c(=O)n(C)c3=O)N=C3c4ccccc4C(=O)C32)c1 (stereo not given)
Oc1c(CN2CCOCC2)ccc(CN2CCOCC2)c1O
c1ccc(C(=NNc2nc3ccccc3s2)c2ccccn2)cc1
CCOc1ccc(S(=O)(=O)N2CCN(C(=O)c3oc4ccccc4c3C)CC2)cc1
Oc1cccc(CCc2ccccn2)c1
CC(C)Sc1nc(N)nc2c1ncn2C1OC(CO)C(O)C1O (stereo not given)
C/C(=N\Nc1ccccc1)c1cccs1
NC(=O)c1ccc(N2CCCC2)nc1
O=C(Nc1ccn(CCCNCc2ccc3[nH]ccc3c2)c(=O)n1)OCc1ccccc1
CCN1C[C@@H]2[C@@H]3C(=O)N(C)C(=O)[C@@H]3[C@](C)(C1=O)N2C(=O)c1ccccc1
CCc1c(Nc2ccccc2Cl)nc(N)[nH]c1=O
Cc1ccc(/C=C/C(=O)Nc2ccc([N+](=O)[O-])c(NC(=O)/C=C/c3ccc(C)o3)c2)o1
CSCCC(NC(=O)COc1ccccc1)C(=O)OCc1ccc(Cl)cc1 (stereo not given)
COC(=O)Cc1c(C)c2ccc(OCC(=O)NCc3ccc4c(c3)OCO4)cc2oc1=O
CC(NC(=O)c1ccccc1)C(=O)Nc1ccccc1 (stereo not given)
O=C1/C(=C\c2ccc([N+](=O)[O-])cc2)CS(=O)(=O)C/C1=C/c1ccc([N+](=O)[O-])cc1
C[C@@H]1ON(C)[C@H]2C[C@H]3c4cc(N5CCN(C)CC5)ccc4CCN3C(=O)[C@@H]12
CCN(CC)S(=O)(=O)c1cccc(NC(=O)c2ccc(S(=O)(=O)N3CCCC3)cc2)c1
S=C(Nc1ccccc1)Nc1ccc2ccccc2c1
COc1ccc(C(CNC(=O)c2cccc(S(=O)(=O)Nc3ccc(Br)cc3)c2)N(C)C)cc1 (stereo not given)
C=CCOC(=O)N1CCC2CC1c1cc(-c3ccc(OC)cc3)ccc12 (stereo not given)
CCNC(=S)NCC
CN1CCC(N(C)C(=O)c2ccc(Cl)c(S(=O)(=O)Nc3ccc(Cl)cc3)c2)CC1
C/C(=N\Nc1ccc(Cl)nn1)c1ccccc1O
COc1ccc(-c2ccc3c(c2)[C@@H]2C[C@H](N(C)S(=O)(=O)c4ccccc4)[C@H]([C@H](C)O)C(=O)N2CC3)cc1
COC(=O)Cc1c(-c2[nH]c3ccccc3c2CC(=O)OC)[nH]c2ccccc12
CCOC(=O)C1CCCN(C(=O)C2CCN(S(=O)(=O)c3ccc(Cl)c(C(F)(F)F)c3)CC2)C1 (stereo not given)
Cn1c(=S)sc2ccc3ccccc3c21
CCC1(C)COC(c2ccc(OC)c(OC)c2)OC1 (stereo not given)
CC(=NNC(=O)c1ccncc1)c1ccc(Cl)c(Cl)c1
O=C(Nc1ccccc1)Oc1cccc2cccnc12
CC(C)OC(=O)c1ccc(NCc2cc(O)ccc2O)cc1Cl
COc1ccc2oc(N)nc2c1
COCCN(C(=O)C(C)N1C(=O)c2ccccc2C1=O)c1c(N)n(CC(C)C)c(=O)[nH]c1=O (stereo not given)
C=C(C)CNC(=S)Nc1ccc(S(=O)(=O)Nc2cnc3ccccc3n2)cc1
C=CCN1C=C(C(=O)c2ccccc2)C(=O)CC1
CC1C(C)N(C(=O)CCl)c2ccccc2N1C(=O)CCl (stereo not given)
COc1ccc(NC(=O)/C(N=Nc2cccc(S(=O)(=O)Nc3ccc(SC(F)F)cc3)c2)=C(\C)O)cc1
Cc1cc(NC(=O)c2cc3ccccc3o2)no1
CCCCN(C(=O)CSCc1ccc(C)cc1)c1c(N)n(Cc2ccccc2)c(=O)[nH]c1=O
O=C(NNC(=O)c1ccccc1O)c1ccccc1O
O=[N+]([O-])c1cc2ccccc2nc1-c1ccccc1
Cn1c(CNC(=O)C(C)(C)C)nc2ccccc21
O=C(O)c1ccccc1/C=N/Nc1ccc(S(=O)(=O)Nc2ccc(Cl)cc2)cc1[N+](=O)[O-]
Cn1c(N)cc(=O)n(C)c1=S
O=C1CC[C@@H]2CC3(C[C@@H]4CCN1[C@H]24)Nc1cc([N+](=O)[O-])ccc1NC3=NC1CCCCC1 (stereo not given in full)
Cc1[nH]c(N)nc(=S)c1CCCNc1ccccc1
C#CCOCCOCCOCCNc1nc(N2CCOCC2)nc(N2CCN(C(=O)[C@H](Cc3ccc(O)cc3)n3cc(CCO)nn3)CC2)n1
CN(O)C(=S)c1ccccc1
C(#CCN1CCOCC1)CCCN1CCOCC1
COc1cc(O)c2c(=O)c3c(O)c(O)ccc3oc2c1OC
CC(C=Cc1ccccc1)=NNS(=O)(=O)c1ccc([N+](=O)[O-])cc1
Cc1cc([N+](=O)[O-])c(=O)[nH]c1C
COC1=CC(=O)OC(c2ccc(OC)cc2)C1 (stereo not given)
O=[N+]([O-])c1ccc(NS(=O)(=O)c2ccccc2)c(Cl)c1
Cc1c(CCC(=O)O)c(=O)oc2cc(OCc3ccc(Br)cc3)ccc12
O=S(=O)(Cc1ccc(Cl)cc1Cl)c1ccc(Cl)cc1
O=C(CCC(=O)N1CCN(S(=O)(=O)c2ccc(Cl)cc2)CC1)NCc1cccc(C(F)(F)F)c1
CC1=CC(=NNS(=O)(=O)c2ccc([N+](=O)[O-])cc2)CC(C)(C)C1
O=C(NN=Cc1ccccc1)c1ccccc1
CCN(CC(=O)Nc1c(F)cccc1F)C(=O)Cc1cccs1
COc1ccc(-c2nnc(-c3ccc4ccccc4c3)o2)cc1
CCN1CCC(O)(/C=C/c2ccc(C)cc2)C(C(=O)/C=C/c2ccc(C)cc2)C1 (stereo not given)
O=C(NCC1CCCCC1)NCC1CCCCC1
O=C1OC(Cc2ccccc2)C(c2ccccc2)C1=O (stereo not given)
O=c1[nH]c2c(c(=O)n1-c1ccccc1)CCO2
NC(CSC1(c2ccccc2)c2ccccc2-c2ccccc21)C(=O)O (stereo not given)
CCOC(=O)C1CCCN(C(=O)Cn2ncc3c(=O)oc4ccc(C)cc4c32)C1 (stereo not given)
CC(=O)N1CCc2ccc(N)cc21
C[C@]12CCC(=O)C=C1C=CC1C2CC[C@@]2(C)C1CC[C@@]21CCC(=O)O1 (stereo not given in full)

Potency, active:
CCCCN=C1N/C(=C\c2ccco2)C(=O)N1c1ccccc1 14.6 µM [inconclusive]
COc1cc2c(cc1OC)C(/C=C/c1ccco1)=NCC2 8.2 µM [inconclusive]
COCCNc1nc2nonc2nc1N1CCCC1c1nccs1 (stereo not given) 18.4 µM [inconclusive]
CC(=O)Oc1ccc2c(C)c(CC(C)O)c(=O)oc2c1 (stereo not given) 9.2 µM [inconclusive]
Cn1c(-c2ccc(C(=O)c3ccccc3)s2)nc2ccccc21 8.2 µM [inconclusive]
Cc1nc2ccccc2nc(=O)c1NNc1ccc([N+](=O)[O-])cc1 14.6 µM [inconclusive]
